From PubChem BioAssay (NCATS) come the findings set out here.

Holding throughout (test): qHTS profiling for inhibitors of Plasmodium falciparum proliferation (AID 504749); further: nearly all actives have a fitted effect of over 60% in size
Holding throughout (conditions): P. falciparum in erythrocytes, SYBR Green DNA, 72 h; series mostly up to 28.7 µM

One assay concerns C2A. An outline of the steps:
(§1)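 Infected RBCs, 0.3% parasitemia/2.5% Hct final; cpd 72 h, 37 C, 5% CO2; lysis buffer with saponin/triton/SYBR Green I, o/n RT dark; FI 485/535; norm. to artemisinin (0.29 uM) and DMSO.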

A further assay relates to CP185. A digest of the protocol:
as §1

The next assay deals with CP191. A digest of the protocol:
as §1

The subject of the next assay is CP192. An outline of the steps:
as §1

The test system of a further assay is CP194. An outline of the steps:
as §1

For another assay, the system named is CP201. A digest of the protocol:
as §1

The test system of a further assay is CP203. A digest of the protocol: as §1
A further assay concerns CP211. An outline of the steps: as §1
A further assay concerns CP215. A digest of the protocol: as §1
A further assay relates to CP217. A digest of the protocol:
as §1

The structures appear in SMILES notation. Records with an inconclusive call do not appear. Active and inactive are the calls of the source. The call rests on the fitted dose curve; in most records, active means well fitted inhibition curve with a large enough effect; inconclusive means small, poorly fitted or top-dose-only effect; inactive means flat fitted curve, though single readings scatter.
Potency means the concentration at half of the fitted maximal effect.

`CCN(CC)C(=O)N1CCN(C)CC1`: the Potency entry with C2A, with CP185, with CP191, in the assay on CP192, in the assay on CP194 and in the assay on CP201 was “inactive” each time. The Potency result in the assay with CP203, in the assay on CP211, with CP215 and in the assay on CP217 was “inactive” throughout.
Regarding `Cc1c(C(C)C)c(=O)n(-c2ccccc2)n1C`, the Potency entry with C2A, in the assay on CP185, in the assay on CP191, with CP192, in the assay on CP194 and with CP201 was “inactive” each time. Moreover, the Potency result in the assay with CP203, in the assay on CP211, in the assay with CP215 and in the assay on CP217 was “inactive” throughout.
As for `CC(C)(CO)[C@@H](O)C(=O)NCCCO`, the Potency entry with C2A, with CP185, with CP191, with CP192, in the assay on CP194 and in the assay on CP201 was “inactive” throughout. Moreover, the Potency result with CP203, in the assay on CP211, in the assay with CP215 and in the assay with CP217 was “inactive” each time.
Take `CCCCOc1ccc(OCCCN2CCOCC2)cc1`: the Potency result with C2A, in the assay on CP185, with CP191, with CP192, with CP194 and with CP201 was “inactive” throughout. The Potency result with CP203, in the assay with CP211, in the assay with CP215 and in the assay on CP217 was “inactive” each time.
Consider `COc1cc(NS(C)(=O)=O)ccc1Nc1c2ccccc2nc2ccccc12`, for which the Potency is 1.78 µM (active) in the assay on C2A; 4.47 µM (active) in the assay on CP185; 0.794 µM (active) with CP191; 5.36 µM (active) with CP192; 4.78 µM (active) with CP194; 5.36 µM (active) in the assay with CP201. Also, the Potency in the assay with CP203 was 4.26 µM (active); with CP211, 4.78 µM (active); with CP215, 3.38 µM (active); in the assay on CP217, 3.16 µM (active).
Take `COc1cc(C(=S)N2CCOCC2)cc(OC)c1OC`: the Potency entry in the assay on C2A, in the assay on CP185, in the assay on CP191, in the assay with CP192, in the assay with CP194 and in the assay on CP201 was “inactive” each time. For the same compound, the Potency entry in the assay with CP203, in the assay with CP211, with CP215 and with CP217 was “inactive” throughout.
As to `Nc1ccc(C(=O)O)cc1`, the Potency entry in the assay with C2A, with CP185, with CP191, with CP192, with CP194 and in the assay with CP201 was “inactive” in each case. Moreover, the Potency result with CP203, with CP211, in the assay with CP215 and with CP217 was “inactive” throughout.
Consider `c1ccc(OCc2ccc(CCCN3CCOCC3)cc2)cc1`, for which the Potency entry with C2A, with CP185, in the assay with CP191, in the assay on CP192, in the assay with CP194 and with CP201 was “inactive” throughout. In addition, the Potency result in the assay with CP203, in the assay on CP211, with CP215 and with CP217 was “inactive” throughout.
In the case of `C=CCc1ccc(O)c(OC)c1`, the Potency result in the assay on C2A, with CP185, in the assay with CP191, with CP192, with CP194 and in the assay with CP201 was “inactive” throughout. Besides, the Potency result in the assay with CP203, in the assay with CP211, in the assay on CP215 and in the assay with CP217 was “inactive” in each case.
Turning to `NCCC(O)(P(=O)(O)O)P(=O)(O)O`, the Potency entry in the assay with C2A, with CP185, in the assay with CP191, in the assay with CP192, in the assay on CP194 and in the assay with CP201 was “inactive” in each case. For the same compound, the Potency result in the assay on CP203, in the assay on CP211, with CP215 and with CP217 was “inactive” throughout.
As to `CCN(CC)C(=O)/C(C#N)=C/c1cc(O)c(O)c([N+](=O)[O-])c1`, the Potency result in the assay on C2A, with CP185, in the assay with CP191, in the assay with CP192, with CP194 and in the assay with CP201 was “inactive” throughout. The Potency entry with CP203, in the assay with CP211 and in the assay on CP215 was “inactive” throughout.
Regarding `Cc1c(C)n(CCN(C)C)c2ccc(C(=O)OCCN(C)C)cc12`, the Potency entry in the assay on C2A, with CP185, in the assay on CP191, in the assay on CP192, with CP194 and in the assay with CP201 was “inactive” throughout. For the same compound, the Potency result in the assay with CP203, in the assay with CP211, in the assay with CP215 and in the assay on CP217 was “inactive” in each case.
As for `C[N+]1(CCCCC[N+]2(C)CCCC2)CCCC1`, the Potency result with C2A, in the assay with CP185, in the assay on CP191, in the assay with CP192, with CP194 and with CP201 was “inactive” each time. In addition, the Potency entry in the assay with CP203, in the assay with CP211, with CP215 and with CP217 was “inactive” throughout.
In the case of `O=C1c2ccccc2C(=O)C1c1ccccc1`, the Potency entry in the assay on C2A, in the assay with CP185, in the assay with CP191, in the assay on CP192, in the assay on CP194 and with CP201 was “inactive” throughout. In addition, the Potency entry in the assay on CP203, with CP211, in the assay on CP215 and in the assay with CP217 was “inactive” each time.
Take `NC(CO)(CO)CO`: the Potency result in the assay with C2A, in the assay on CP185, in the assay on CP191, in the assay with CP192, with CP194 and with CP201 was “inactive” in each case. The Potency result in the assay on CP203, with CP211, with CP215 and in the assay with CP217 was “inactive” each time.
As for `CCCCC1=NC2(CCCC2)C(=O)N1Cc1ccc(-c2ccccc2-c2nn[nH]n2)cc1`, the Potency result with C2A, in the assay on CP185, in the assay with CP191, in the assay on CP192, in the assay with CP194 and with CP201 was “inactive” in each case. Besides, the Potency entry in the assay on CP203, with CP211, with CP215 and in the assay with CP217 was “inactive” throughout.
As to `CC(C)(Oc1ccc(Cl)cc1)C(=O)O`, the Potency entry in the assay with C2A, in the assay on CP185, in the assay on CP191, with CP192, in the assay on CP194 and in the assay on CP201 was “inactive” throughout. The Potency result with CP203, in the assay with CP211, in the assay with CP215 and in the assay with CP217 was “inactive” each time.
For `COc1cc2c(cc1OC)C(C(C(=O)N(CCc1ccc(OC)c(OC)c1OC)CCc1ccc(OC)c(OC)c1OC)c1ccccc1)=NCC2` (centres undefined), the Potency entry in the assay on C2A is “inactive”. Besides, the Potency was 10 µM (active) in the assay with CP185; 10 µM (active) with CP191; 13.5 µM (active) in the assay with CP192; 13.5 µM (active) in the assay on CP194; 15.1 µM (active) in the assay with CP201; 6.75 µM (active) in the assay on CP203. Besides, the Potency in the assay with CP211 was 12 µM (active); in the assay on CP215 it was 6.75 µM (active); with CP217 it was 4.47 µM (active).
In the case of `Cc1cccn2c(=O)c(-c3nnn[nH]3)cnc12`, the Potency result with C2A, in the assay with CP185, with CP191, in the assay on CP192, in the assay with CP194 and in the assay on CP201 was “inactive” throughout. Further, the Potency result in the assay with CP203, in the assay on CP211, in the assay on CP215 and in the assay on CP217 was “inactive” each time.
Turning to `COc1ccc(/C=C/C(=O)c2ccc(OC)cc2OC)cc1`, the Potency in the assay with C2A was 11.2 µM (active); in the assay on CP185 it was 8.91 µM (active); with CP191 it was 3.16 µM (active); in the assay on CP192 it was 13.5 µM (active); in the assay with CP194, 12 µM (active); in the assay on CP201, 8.49 µM (active). Also, the Potency is 13.5 µM (active) in the assay on CP203, 6.75 µM (active) in the assay on CP211, 6.75 µM (active) in the assay on CP215 and 5.01 µM (active) in the assay on CP217.
For the compound `CCCn1c(=O)[nH]c(=O)c2[nH]cnc21`, the Potency entry in the assay with C2A, in the assay with CP185, with CP191, in the assay on CP192, with CP194 and with CP201 was “inactive” each time. The Potency entry in the assay on CP203, in the assay on CP211, with CP215 and in the assay on CP217 was “inactive” in each case.
